The values below come from PubChem BioAssay (NCI).

Compounds without any hit were thinned out: in the full panel of roughly 79,000, 15% have a hit. Values without a mark were called inactive. Calls of active or inactive are those of the source. Cut-off read from the data, not from the text of the source: active = growth inhibition above about 70%; inactive = the rest.

The nature of assay [1]: NCI Yeast Anticancer Drug Screen. Data for the rad50 strain (AID 155).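 Note: 0% = growth of vehicle-only cultures of the same strain.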 The note with it: S. cerevisiae rad50 strain growth inhibition; at 50.0 µM; stronger effect = higher value. In a few lines: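 Compounds were tested on a yeast strain with an engineered DNA damage repair alteration; the reported value is growth inhibition normalised to vehicle treatment.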
A short description of assay [2]: NCI Yeast Anticancer Drug Screen. Data for the mec2-1 strain (AID 157). The note with it: S. cerevisiae mec2-1 strain, at 50.0 µM, stronger effect = higher value. In a few lines: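 Compounds were applied to mec2-1 yeast cells. Their growth was then compared with that of vehicle-treated cultures to give growth inhibition.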
The nature of assay [3]: NCI Yeast Anticancer Drug Screen. Data for the sgs1 mgt1 strain (AID 161).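 Note: 0% = growth of cultures given vehicle only.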 The note with it: S. cerevisiae sgs1 mgt1 strain, at 50.0 µM, stronger effect = higher value. In a few lines:
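Growth of a repair-deficient yeast mutant was monitored after compound treatment and expressed as inhibition relative to vehicle-treated cultures.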

Assay [4] in a line: NCI Yeast Anticancer Drug Screen. Data for the cln2 rad14 strain (AID 165).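 Note: 0% = growth equal to vehicle treated cultures.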 The note with it: S. cerevisiae cln2 rad14 strain, at 50.0 µM, stronger effect = higher value. In a few lines:
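Strain: cln2 rad14 yeast, altered in cell cycle control and DNA damage repair. Read-out: growth inhibition vs vehicle.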

The nature of assay [5]: NCI Yeast Anticancer Drug Screen. Data for the bub3 strain (AID 167). The note with it: S. cerevisiae bub3 mutant strain, at 50.0 µM, stronger effect = higher value. The essentials:
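Growth of a checkpoint-deficient yeast mutant is measured after compound exposure. Values represent inhibition relative to vehicle.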

A short description of assay [6]: NCI Yeast Anticancer Drug Screen. Data for the mlh1 rad18 strain (AID 175). Conditions: S. cerevisiae mlh1 rad18 strain growth inhibition; at 50.0 µM; stronger effect = higher value. The essentials: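 A repair-deficient yeast strain is exposed to test compound, and growth is scored relative to vehicle-treated controls.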

In the case of `O=C(C[n+]1cc(Br)cc(Br)c1)c1ccc2ccccc2c1`, the growth inhibition in assay [1] is 27.2%; in assay [2], 3.45%; in assay [3], 7.7%; in assay [4], 11.8%; in assay [5], 20.2%; in assay [6] it was 43.6%.
Consider `CC(Nc1cc(Cl)ccc1C(=O)O)C(=O)O` (stereo unspecified), for which the growth inhibition in assay [1] is 0.9%; in assay [2], 14.7%; in assay [3], -9.75%; in assay [4], -40.1%; in assay [5], -11.2%; in assay [6], -8.05%.
Take `[N-]=[N+]=CC(=O)C1OC1c1ccc2ccccc2c1` (stereo unspecified): the growth inhibition was 0.8% in assay [1]; 21.6% in assay [2]; 0.8% in assay [3]; 1.5% in assay [4]; 14.3% in assay [5]; 22.9% in assay [6].
`CN1CCOC1(C)CO` (stereo unspecified): the growth inhibition in assay [1] is 3.85%; in assay [2], -16.7%; in assay [3] it was -10.3%; in assay [4], -20.6%; in assay [5], -8.5%; in assay [6], -55%.
In the case of `CCOc1ccc(N2C(C#N)c3ccccc3OC2c2ccccc2O)cc1` (stereo unspecified), the growth inhibition in assay [1] is 3.65%; in assay [2], 46.1%; in assay [3], 18.6%; in assay [4], -5.2%; in assay [5], 32.5%; in assay [6], 11.6%.
As for `O=C(O)c1ccc2c(c1)Cc1ccccc1-2`, the growth inhibition is 30.5% in assay [1]; 47.9% in assay [2]; 51.3% in assay [3]; 45.1% in assay [4]; 35.6% in assay [5]; 42% in assay [6].
For `N#CC(C(=O)C(=O)Nc1cccc(C(F)(F)F)c1)c1c(Cl)cccc1Cl` (stereo unspecified), the growth inhibition in assay [1] was 10.1%; in assay [2], 11.6%; in assay [3] it was 17.1%; in assay [4], -35%; in assay [5], -1.7%; in assay [6], 2.15%.
`Cc1[nH]n(C(N)=S)c(=O)c1N=Nc1c(Cl)cccc1Cl`: the growth inhibition was 55.4% in assay [1]; 14.9% in assay [2]; 63.2% in assay [3]; -37.4% in assay [4]; 11.9% in assay [5]; 51% in assay [6].
In the case of `O=C(c1ccc(Cl)cc1)c1cc([N+](=O)[O-])cc([N+](=O)[O-])c1`, the growth inhibition in assay [1] is -0.35%; in assay [2] it was 3%; in assay [3] it was -2.45%; in assay [4] it was -49.6%; in assay [5], 22.8%; in assay [6], -8.75%.
In the case of `COC(=O)C(c1ccccc1)C(CBr)(OC)c1ccccc1` (stereo unspecified), the growth inhibition in assay [1] is 18.8%; in assay [2], 8.85%; in assay [3], 12.5%; in assay [4], 15.8%; in assay [5] it was 13.6%; in assay [6], 27.1%.
In the case of `CC(C)SC1SCC2C(=O)N(C)C3(CC3C)C(=O)OCC(NC(=O)c3nc4ccccc4cc3O)C(=O)NC(C)C(=O)N(C)C1C(=O)N(C)C1(CC1C)C(=O)OCC(NC(=O)c1nc3ccccc3cc1O)C(=O)NC(C)C(=O)N2C` (stereo unspecified), the growth inhibition in assay [1] was 70.4% (active); in assay [2], 68%; in assay [3], 78% (active); in assay [4], 73.8% (active); in assay [5] it was 78.8% (active); in assay [6], 81.2% (active).
Take `CCN(CC)C1Oc2cc3c(cc2C(c2cc(OC)c(O)c(OC)c2)C1C)OCO3` (stereo unspecified): the growth inhibition was -14.6% in assay [1]; -23.9% in assay [2]; -7.7% in assay [3]; 3.35% in assay [4]; -7.1% in assay [5]; 3.85% in assay [6].
Take `COC[C@@H](N=Cc1ccc(OC)cc1)C(C)C`: the growth inhibition is -12.2% in assay [1]; -19.4% in assay [2]; -49.6% in assay [3]; -28.8% in assay [4]; 25.9% in assay [5]; -30.5% in assay [6].
For `O=C(Nc1ccc2ncccc2c1)Nc1ccc2ncccc2c1`, the growth inhibition in assay [1] was 12.9%; in assay [2], -12.8%; in assay [3] it was 4.2%; in assay [4], -4.85%; in assay [5] it was -10.4%; in assay [6] it was 21.4%.
`CCOC(=O)/C=C1\CCC(C)n2c1nccc2=O` (stereo unspecified): the growth inhibition in assay [1] was -14.1%; in assay [2], 4.8%; in assay [3] it was -6%; in assay [4], -7.5%; in assay [5], 14.5%; in assay [6], 14.3%.
On to `C=CS(=O)(=O)CCOc1ccc(Cl)cc1Cl`, for which the growth inhibition in assay [1] is 98.8% (active); in assay [2], 99.2% (active); in assay [3], 99.7% (active); in assay [4], 97.8% (active); in assay [5], 98.4% (active); in assay [6], 98.9% (active).
`[O-][N+]1=C(c2ccccc2)C(c2ccccc2)C(c2ccccc2)O1` (stereo unspecified): the growth inhibition is -13.4% in assay [1]; 1.05% in assay [2]; -2.4% in assay [3]; -6% in assay [4]; -19.1% in assay [5]; 11.2% in assay [6].
Take `Nc1ncc2c(ncn2CC(O)CO)n1` (stereo unspecified): the growth inhibition in assay [1] was -24.6%; in assay [2] it was -2.5%; in assay [3] it was -1.55%; in assay [4], 4.65%; in assay [5] it was -3%; in assay [6] it was -3.25%.
Consider `CSc1nc(=S)c2[nH]c(=S)[nH]c2[nH]1`, for which the growth inhibition in assay [1] is -1.2%; in assay [2], 11.4%; in assay [3], -6.5%; in assay [4], -35.9%; in assay [5] it was 21.5%; in assay [6] it was 4.05%.
On to `CCOC(=N)c1ccc(C(=N)OCC)cc1`, for which the growth inhibition in assay [1] was -11.2%; in assay [2], -29.4%; in assay [3], -29.4%; in assay [4], -20.8%; in assay [5], -32.5%; in assay [6], -41.7%.
Consider `CCOC(=O)C(C(=O)c1cccnc1)C(C(=O)OCC)C(=O)c1cccnc1` (stereo unspecified), for which the growth inhibition in assay [1] is 5.1%; in assay [2] it was 20.9%; in assay [3], 6%; in assay [4], 20.4%; in assay [5] it was 12.1%; in assay [6], 5.55%.
